Compound activity deposited in PubChem by National Center for Advancing Translational Sciences (NCATS).
DT40 TDP1 no CPT: qHTS for Inhibitors of human tyrosyl-DNA phosphodiesterase 1 (TDP1): qHTS in cells in absence of CPT; DT40 Tdp1-/- hTDP1 cells, no CPT, ATP luminescence, 48 h; Potency, µM (doses to about 46.2 µM), for the others: at the highest dose activity change, negative = growth inhibition, actives largely listed as inhibitors; hit rate 15% among 420,000; also: potency is read from the fitted curve at half-maximal effect; nearly all actives have a fitted effect of over 55% in size
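Compound effects on proliferation are scored in DT40 Tdp1-/-;hTDP1 cells in the absence of CPT. ATP levels (CellTiter-Glo luminescence) are recorded after a ≥48 hr, 37 °C incubation.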
Gal4-VP16 FLuc: inhibits Gal4-VP16 luciferase reporter, ROR gamma counter-screen; Potency, µM (highest dose often 53.6 µM), without a hit: at the highest dose activity, negative = inhibition, actives largely listed as inhibitors; Drosophila S2 Gal4-VP16 UAS-luciferase, luminescence, 20 h; hit rate 3.5% among 310,000; AID 2546;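 also: Gal4-VP16 expression switched on by copper sulfate through the metallothionein promoter; potency is read from the fitted curve at half-maximal effect; nearly all actives have a fitted effect of over 50% in size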
ELG1 repair inh: inhibitors of ELG1-dependent DNA repair in HEK293T cells. HEK293T ELG1-luciferase reporter, luminescence, 16 h; DNA damage induced by 5-fluorouridine. Potency, µM (doses to about 46.1 µM), for inactives: at the top dose activity change, negative = inhibition, hits mostly inhibitors. hit rate 2.3% among 330,000. AID 504467; also: potency is read from the fitted curve at half-maximal effect; nearly all actives have a fitted effect of over 55% in size
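Luminescence from the luciferase reporter, measured 30 min after ONE-Glo reagent at room temperature, was the read-out. Beforehand, 2,000 cells per well were exposed for 16 hr at 37 °C to 5-fluorouridine together with compound or vehicle.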
RORgamma inh: blocks mouse ROR gamma transcriptional activity; P51450; Drosophila S2 Gal4-RORgamma UAS-luciferase reporter, 20 h; Potency, µM (series often up to 53.6 µM), inactives show top-dose activity change, negative = inhibition, most hits filed as inhibitors; hit rate 5.4% among 310,000; AID 2551; also: potency is read from the fitted curve at half-maximal effect; nearly all actives have a fitted effect of over 60% in size
Target sequence (P51450 whole entry, looked up, the tested form may be a part): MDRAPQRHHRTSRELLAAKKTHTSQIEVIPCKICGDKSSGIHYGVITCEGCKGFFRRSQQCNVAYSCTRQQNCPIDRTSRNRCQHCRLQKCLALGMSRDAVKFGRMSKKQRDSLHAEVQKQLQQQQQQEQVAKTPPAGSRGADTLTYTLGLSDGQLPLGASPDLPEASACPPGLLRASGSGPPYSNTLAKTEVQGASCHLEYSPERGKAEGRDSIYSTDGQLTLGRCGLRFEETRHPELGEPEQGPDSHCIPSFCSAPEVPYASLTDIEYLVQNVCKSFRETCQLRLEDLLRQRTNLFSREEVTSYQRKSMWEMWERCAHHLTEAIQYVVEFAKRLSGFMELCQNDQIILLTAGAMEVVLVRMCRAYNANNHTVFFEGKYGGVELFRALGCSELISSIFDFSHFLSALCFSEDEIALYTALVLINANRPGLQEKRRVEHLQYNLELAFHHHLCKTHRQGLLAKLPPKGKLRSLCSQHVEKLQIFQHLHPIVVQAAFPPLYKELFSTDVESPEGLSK
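A Gal4/UAS one-hybrid system in insect cells: metallothionein-promoter Gal4–ROR gamma fusion plus Photinus luciferase reporter. Copper sulfate 700 uM final, 20 hr ambient incubation, luminescent detection after 10 min with reagent.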
DT40 TDP1 CPT: DT40-hTDP1 cell growth loss with CPT; chicken DT40 Tdp1-/-;hTDP1 cells + 20 nM CPT, ATP luminescence, 48 h; Potency, µM (doses to about 46.2 µM), without a hit: at the top dose activity change, negative = growth inhibition, actives largely listed as inhibitors; hit rate 12% among 420,000; also: potency is read from the fitted curve at half-maximal effect; nearly all actives have a fitted effect of over 55% in size
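Chicken DT40 Tdp1-/- cells complemented with human TDP1, 400 cells/well, exposed to compounds plus 20 nM camptothecin for at least 48 h at 37 C; viability read as ATP content by CellTiter-Glo luminescence.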
IL-1B inflam inh: blocks inflammasome-driven IL-1 beta release | THP-1 LPS/ATP IL-1B secretion, AlphaLISA, 16 h; hits give low values | activity change, % at 57.5 µM | hit rate 4.7% among 360,000; in the data active = activity change below about -50%; inconclusive = mostly about -30% to -49%
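Secreted IL-1B measured by AlphaLISA bead assay after 16 h compound exposure of THP-1 cells; compounds (final up to 57.5 uM) added 1 h before LPS (250 ng/mL) and ATP (1.25 mM) stimulation; lower signal means less secretion.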
* = called active by the depositor; ? = inconclusive; . = no result given; [ ] = dose if it differs, or a comment. The list is not random: actives were taken first. Their share in the collection is about 21%. Unless noted, calls follow the shape of the dose curve; as a rule, active = well fitted curve in the direction sought with a large enough effect; inconclusive = small, poorly fitted or top-dose-only effect, or another doubt; inactive = no such curve, though single readings can be large; an effect the other way counts as inactive or inconclusive. % is scaled to controls: 0 for no effect and ±100 for the full control effect.

SMILES	DT40 TDP1 no CPT	Gal4-VP16 FLuc	ELG1 repair inh	RORgamma inh	DT40 TDP1 CPT	IL-1B inflam inh
COc1cc(NC(=NS(=O)(=O)c2ccccc2)c2ccccc2)ncn1	-26%	.	.	.	?	11
CCCOc1ccc(C(=O)CCNc2ccc(C)c(Cl)c2)cc1	-15%	-6%	0%	-11%	-23%	-12
CCOC(=O)N1CCN(c2c(N3CCN(c4cc(C)ccc4C)CC3)c(=O)c2=O)CC1	?	13%	-5%	-23%	-17%	-12
COc1ccccc1C(=O)NNC(=O)c1ccc2ccccc2c1	-26%	14%	18%	-26%[1.91 µM]	-3%	-4
COC(=O)c1c(C)oc2ccc(N(C(=O)c3ccncc3)S(=O)(=O)c3cc(C)c(C)cc3C)cc12	5.2µM*	.	.	.	10µM*	.
Cc1ccc(/C=N/NC(=O)c2nnn(-c3nonc3N)c2CSc2ccccc2)o1	-13%	11µM*	-4%	7.1µM*	5%	?
COCCNc1ncnc2ccc(-c3ccccc3C(F)(F)F)cc12	21µM*	-15%	.	?	13µM*	.
COc1ccc2nc(NC(=O)C3CCN(S(=O)(=O)c4cccc5nsnc45)CC3)sc2c1	?	5%	?	?	15µM*	-77*
O=C(O)C1CCN(C(=O)CCN2C(=O)S/C(=C\c3ccccc3)C2=O)CC1	8%	3%	0%	-11%	?	10
CCCCCC(=O)NC(=S)Nc1ccc(Br)cc1C	-17%	?	26%	10µM*	0%	1
OCC(CO)(CBr)CBr	.	-19%	.	7%	.	.
CC(C)C(=O)N1CCN(c2ccccc2NC(=O)c2cccc(Cl)c2)CC1	16µM*	3%	-25%	-21%	?	?
O=C(Nc1ccc(OC(F)(F)F)cc1)N1CCc2nc(NCc3cccc(Oc4ccccc4)c3)ncc2C1	21µM*	.	.	.	18µM*	-22
CCOc1ccc(CNC(=O)C2CCCN(c3nc4c(C)cc(C)cc4s3)C2)cc1 (configuration not stated)	?	.	.	.	18µM*	.
CCN(CC)C1=NS(=O)(=O)c2cc([N+](=O)[O-])ccc21	23µM*	-2%	-18%	?	18µM*	5
CN(C)c1ccc(/C=C/N2C=CCc3c2ccc2ccccc32)cc1	0.089µM*	.	.	.	0.079µM*	.
CN1CCN(C(c2ccccc2Cl)c2sc3nc(-c4ccco4)nn3c2O)CC1 (configuration not stated)	-3%	.	.	.	0%	.
CCOC(=O)c1ccccc1NC1c2ccccc2C(=O)N1C1CCN(C(=O)OCC)CC1 (configuration not stated)	16µM*	-12%	?	22%	?	-8
O=C(Nc1cccc(C(F)(F)F)c1)C1CCCN(S(=O)(=O)c2cccc3nsnc23)C1 (configuration not stated)	21µM*	.	.	.	16µM*	.
COc1cc2nccc(Oc3ccc(NC(=O)Nc4ccc(F)cc4F)c(F)c3)c2cc1OC	.	?	.	-41%	.	.
CC(=O)c1ccc(N2C(=O)N(CC(=O)c3ccc(C)cc3)c3ccccc3S2(=O)=O)cc1	23µM*	.	.	.	?	.
Clc1cccc(N/N=C/c2ccncc2)c1	?	13%	?	?	-24%	-53*
CN1CCN(c2ncnc3ccc(-c4cccnc4)cc23)CC1	?	-4%	.	17%	16µM*	.
CCOC(=O)c1c(C)sc(-c2c(-c3ccc(OC)c(F)c3)[nH]c3c2c(=O)[nH]c(=O)n3C)c1O	16µM*	.	.	.	16µM*	.
COc1ccc(OC)c(-c2oc3ccccc3c(=O)c2O)c1	?	-28%	-26%	7.1µM*	-21%	-6
SMILES	DT40 TDP1 no CPT	Gal4-VP16 FLuc	ELG1 repair inh	RORgamma inh	DT40 TDP1 CPT	IL-1B inflam inh
CC12CC3CC(C)(C1)CC(C(=O)NC(=S)N1CCOCC1)(C3)C2	-9%	2.8µM*	-8%	1.1µM*	-5%	-15
COc1ccc(NC(=O)C(NC(=O)/C=C\c2ccc3c(c2)OCO3)c2ccc(C)cc2)cc1 (configuration not stated)	-21%	.	.	.	-9%	.
CC(=O)N[C@H]1C(O[C@@H]2O[C@H](C[C@@H](O)[C@H]3O[C@@H](N4CCC(=O)NC4=O)[C@H](O)[C@@H]3O)[C@H](O)[C@H](O)[C@H]2NC(=O)/C=C/CCCCCCCCCCC(C)C)OC(CO)[C@@H](O)[C@@H]1O (some centres not stated)	.	-18%	.	?	.	.
CC(C)COc1cccc(C(=O)N(CC(=O)Nc2ccccc2C(F)(F)F)Cc2ccco2)c1	18µM*	.	?	.	?	-29
CCN1C(=O)[C@H]2[C@@H](c3ccc(-c4ccc(F)cc4)c(OC)c3)N[C@@](CC(C)C)(C(=O)OC)[C@H]2C1=O	.	.	-9%	.	.	.
CCSc1nnc(-c2ccncc2)o1	-2%	12%	-7%	27%	1%	-21
Nc1ncnc2c1ncn2[C@@H]1O[C@H](C(=O)NCCCN2CCCC2=O)[C@@H](O)[C@H]1O	15%	.	.	.	0%	10
CCOc1ccccc1NC(=O)COC(=O)C(Cc1ccccc1)NC(=O)c1ccco1 (configuration not stated)	-7%	.	5%	.	-14%	2
CC1Sc2ccc(S(=O)(=O)N3CCC(C(=O)N(C)Cc4ccco4)CC3)cc2NC1=O (configuration not stated)	?	-8%	?	?	15µM*	-12
O=C(NCC1CCCN1S(=O)(=O)c1cccs1)c1ccccc1F (configuration not stated)	?	.	4%	.	-27%	-3
COc1cc(C(=O)Oc2ccccc2OC(=O)c2cc(OC)c(OC)c(OC)c2)cc(OC)c1OC	12%	.	.	.	6%	40
O=C(Nc1nnc(SCc2cc(=O)c3ccccc3[nH]2)s1)c1ccccc1	7.3µM*	.	.	.	23µM*	.
FC(F)(F)c1cccc(N2CCN(C(=S)NC3CCCCC3)CC2)c1	23µM*	?	-19%	16µM*	?	7
CCCCNc1nc(C)nc2c1nc(-c1ccccc1)n2C1CCN(Cc2ccccc2)C1 (configuration not stated)	.	-12%	.	11µM*	.	.
COc1ccc2nc(C)cc(NCCN3CCOCC3)c2c1	-20%	-6%	2%	-36%	-3%	?
COc1ccc(S(=O)(=O)N(CC(=O)Nc2cc(C)cc(C)c2)c2ccc(Cl)cc2)cc1	23µM*	.	.	.	?	.
